Calls of active or inactive are those of the source. How the source made its calls: active means hit-call score of the fitted dose curve at least 0.9, where 1 is the maximum; inactive means score below 0.9.
How the values were obtained:
[1] = ATG_GLI_CIS: Attagene CIS-FACTORIAL HepG2 Assay for human Zinc Finger Protein GLI1 (AID 2282945); settings: HepG2, Attagene cis-factorial reporter mRNA, GLI element; actives raise or lower the signal
Summary of the method: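 Bidirectional curve fits relative to DMSO, using reporter mRNA levels from RT-PCR plus capillary electrophoresis. Cells were HepG2 transiently carrying cis-regulated reporter constructs, harvested 24 h after dosing.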

[2] = molecular target: Bile acid receptor (Homo sapiens) (UniProt Q96RI1); assay: ATG_IR1_CIS: Attagene CIS-FACTORIAL HepG2 Assay for human Nuclear Receptor Subfamily 1 Group H Member 4 (NR1H4), IR1 submotif (AID 2282946); settings: IR1 reporter transcription, actives raise or lower the signal
Sequence of Bile acid receptor (Homo sapiens) (Q96RI1 whole entry, looked up, the tested form may be a part): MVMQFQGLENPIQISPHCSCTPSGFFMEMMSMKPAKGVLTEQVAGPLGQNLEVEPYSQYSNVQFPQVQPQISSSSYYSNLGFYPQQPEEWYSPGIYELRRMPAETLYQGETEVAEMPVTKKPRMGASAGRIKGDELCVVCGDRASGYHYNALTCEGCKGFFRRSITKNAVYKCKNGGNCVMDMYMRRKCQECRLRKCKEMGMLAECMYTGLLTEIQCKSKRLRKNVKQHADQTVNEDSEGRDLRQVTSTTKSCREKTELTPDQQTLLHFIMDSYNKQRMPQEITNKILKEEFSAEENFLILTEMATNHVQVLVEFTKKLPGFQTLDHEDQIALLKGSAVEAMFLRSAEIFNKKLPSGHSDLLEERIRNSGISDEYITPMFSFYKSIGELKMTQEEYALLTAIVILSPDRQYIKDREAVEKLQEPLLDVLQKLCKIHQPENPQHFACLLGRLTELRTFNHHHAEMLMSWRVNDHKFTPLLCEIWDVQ
Summary of the method: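 Cells (human HepG2) carry transiently transfected cis-promoter reporter transcription units. Compounds are incubated 24 h, total RNA is reverse-transcribed and amplified, and labelled fragments are resolved by capillary electrophoresis. Curves use DMSO as baseline.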

[3] = ATG_ISRE_CIS: Attagene CIS-FACTORIAL HepG2 Assay for human Interferon Regulatory Factor 1 (IRF1) binding to an Interferon-Stimulated Response Element (ISRE) (AID 2282948); settings: HepG2 ISRE cis-reporter (Attagene), mRNA transcription readout; actives raise or lower the signal
Summary of the method: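 HepG2 cells transiently transfected with multiplexed cis-promoter reporter units; after 24 h compound exposure, reporter mRNA quantified by RT-PCR, FAM labelling, HpaI digestion and capillary electrophoresis. Bidirectional fit versus DMSO baseline.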

[4] = ATG_M_32_CIS: Attagene CIS-FACTORIAL HepG2 Assay for M32 Transcription Factor (Internal Marker) (AID 2282949); settings: HepG2 Attagene cis-factorial M32 reporter, mRNA; actives raise or lower the signal;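 further: background control marker of the multiplexed CIS panel rather than a real target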
Summary of the method: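 Fluorescent capillary electrophoresis peaks of HpaI-digested, FAM-labelled RT-PCR reporter products give the signal. Source: transiently transfected human liver HepG2 cells, 24 h after chemical dosing; bidirectional fitting against DMSO.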

[5] = ATG_M_06_CIS: Attagene CIS-FACTORIAL HepG2 Assay for M06 Transcription Factor (Internal Marker) (AID 2282950); settings: HepG2 Attagene CIS-FACTORIAL M06 internal marker reporter; actives raise or lower the signal
Summary of the method: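 One of many multiplexed endpoints: HepG2 reporter mRNA after 24 h dosing, detected by RT-PCR and capillary electrophoresis fluorescence; gain or loss of signal analysed against DMSO.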

[6] = molecular target: Hypoxia-inducible factor 1-alpha (Homo sapiens) (UniProt Q16665); assay: ATG_HIF1a_CIS: Attagene CIS-FACTORIAL HepG2 Assay for human Hypoxia Inducible Factor 1 (HIF1A) (AID 2282951); settings: HepG2 Attagene cis-factorial HIF1a reporter transcription; actives raise or lower the signal
Sequence of Hypoxia-inducible factor 1-alpha (Homo sapiens) (Q16665 whole entry, looked up): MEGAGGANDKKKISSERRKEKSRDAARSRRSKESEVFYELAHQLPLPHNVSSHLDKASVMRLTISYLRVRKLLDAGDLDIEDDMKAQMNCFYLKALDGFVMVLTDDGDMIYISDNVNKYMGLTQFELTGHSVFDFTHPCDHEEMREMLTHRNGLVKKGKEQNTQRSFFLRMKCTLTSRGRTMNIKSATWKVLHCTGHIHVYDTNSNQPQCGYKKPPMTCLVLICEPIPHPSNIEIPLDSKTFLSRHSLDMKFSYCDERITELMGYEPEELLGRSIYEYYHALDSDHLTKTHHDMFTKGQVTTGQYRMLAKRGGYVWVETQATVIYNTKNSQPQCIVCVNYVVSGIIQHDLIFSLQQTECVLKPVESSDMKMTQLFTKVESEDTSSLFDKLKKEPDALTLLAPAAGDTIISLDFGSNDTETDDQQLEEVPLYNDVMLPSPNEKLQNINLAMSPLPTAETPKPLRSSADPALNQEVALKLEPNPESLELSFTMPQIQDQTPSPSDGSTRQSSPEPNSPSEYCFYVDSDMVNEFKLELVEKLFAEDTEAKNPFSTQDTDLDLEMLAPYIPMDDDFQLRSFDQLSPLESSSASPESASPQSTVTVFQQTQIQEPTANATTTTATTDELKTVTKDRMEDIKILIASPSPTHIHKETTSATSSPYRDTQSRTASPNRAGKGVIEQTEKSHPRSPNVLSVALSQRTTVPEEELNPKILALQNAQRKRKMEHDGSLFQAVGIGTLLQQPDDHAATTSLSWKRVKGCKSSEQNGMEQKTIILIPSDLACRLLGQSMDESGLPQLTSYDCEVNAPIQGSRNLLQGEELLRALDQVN
Summary of the method: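 HepG2, transient cis-reporter library, 24 h dosing. RNA → RT (oligo dT) → PCR → 6-FAM primer extension → HpaI → CE. Bidirectional curve fit vs DMSO.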

[7] = molecular target: Hepatocyte nuclear factor 6 (Homo sapiens) (UniProt Q9UBC0); assay: ATG_HNF6_CIS: Attagene CIS-FACTORIAL HepG2 Assay for human Hepatocyte Nuclear Factor 6 (HNF6) (AID 2282952); settings: HepG2 Attagene cis-factorial HNF6 reporter transcription; actives raise or lower the signal
Sequence of Hepatocyte nuclear factor 6 (Homo sapiens) (Q9UBC0 whole entry, looked up, the tested form may be a part): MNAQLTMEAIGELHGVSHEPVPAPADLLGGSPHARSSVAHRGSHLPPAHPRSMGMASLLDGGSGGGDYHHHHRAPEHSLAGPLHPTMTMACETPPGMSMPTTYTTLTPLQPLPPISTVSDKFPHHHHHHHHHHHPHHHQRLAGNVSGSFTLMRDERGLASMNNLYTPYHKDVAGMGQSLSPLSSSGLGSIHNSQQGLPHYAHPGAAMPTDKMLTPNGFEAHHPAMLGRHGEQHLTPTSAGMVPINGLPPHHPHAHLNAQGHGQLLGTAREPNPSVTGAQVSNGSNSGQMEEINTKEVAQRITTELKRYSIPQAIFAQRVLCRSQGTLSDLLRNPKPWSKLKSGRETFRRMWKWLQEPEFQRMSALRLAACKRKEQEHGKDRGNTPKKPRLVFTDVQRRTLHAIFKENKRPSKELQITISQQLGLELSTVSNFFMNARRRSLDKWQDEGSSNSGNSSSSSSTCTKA
Summary of the method: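 HepG2 cells transiently transfected with cis-element-driven multiplexed reporter units measuring endogenous transcription factor activity. After 24 h exposure, reporter mRNA quantified by RT-PCR, FAM-labelled fragments and capillary electrophoresis; bidirectional fitting versus DMSO.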

[8] = ATG_MRE_CIS: Attagene CIS-FACTORIAL HepG2 Assay for human Metal Responsive Element (MRE) (AID 2282954); settings: HepG2 MRE cis-reporter transcription, Attagene multiplex; actives raise or lower the signal
Summary of the method: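 Transient MRTU transfection of HepG2 (FuGene 6); 24 h dosing; total RNA → oligo(dT) RT, PCR, 6-FAM primer extension, HpaI cut, CE. Bidirectional fit vs DMSO.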

[9] = ATG_PBREM_CIS: Attagene CIS-FACTORIAL HepG2 Assay for human Phenobarbital-responsive Enhancer Module (PBREM) (AID 2282955); settings: HepG2 PBREM cis-reporter, Attagene multiplexed transcription; actives raise or lower the signal
Summary of the method: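 HepG2, transient MRTU transfection, 24 h dosing; RNA → oligo(dT) RT → PCR → 6-FAM extension → HpaI → CE. Bidirectional fit vs DMSO.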

[10] = ATG_PXRE_CIS: Attagene CIS-FACTORIAL HepG2 Assay for human Pregnane X Receptor Element (PXRE) (AID 2282957); settings: HepG2 Attagene CIS-FACTORIAL PXRE reporter, mRNA; actives raise or lower the signal
Summary of the method: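 HepG2 cells transiently transfected with cis-element-driven multiplexed reporter units; after 24 h chemical exposure, reporter mRNA measured by RT-PCR, 6-FAM labelling, HpaI digestion and capillary electrophoresis. Bidirectional fitting relative to DMSO.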

[11] = ATG_RORE_CIS: Attagene CIS-FACTORIAL HepG2 Assay for human RAR-related Orphan Receptor Element (RORE) (AID 2282959); settings: HepG2 Attagene cis-factorial RORE reporter, mRNA; actives raise or lower the signal
Summary of the method: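 Multiplexed reporter assay measuring mRNA induction from a cis promoter element in transiently transfected HepG2 cells after 24 h treatment. Detection via RT-PCR and capillary electrophoresis fluorescence; DMSO serves as baseline.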

[12] = ATG_Sox_CIS: Attagene CIS-FACTORIAL HepG2 Assay for human SRY-box transcription factor (SOX) (AID 2282960); settings: HepG2 Attagene cis-factorial SOX reporter, mRNA; actives raise or lower the signal
Summary of the method: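 Cells were transfected with reporter constructs under cis-regulatory promoters, then exposed to chemicals for 24 h. Reporter transcripts were quantified by fluorescence after RT-PCR and capillary electrophoresis; activity was fitted in both directions against DMSO.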

[13] = molecular target: Transcription factor Sp1 (Homo sapiens) (UniProt P08047); assay: ATG_Sp1_CIS: Attagene CIS-FACTORIAL HepG2 Assay for human Specificity Protein 1 (Sp1) (AID 2282961); settings: HepG2 Sp1 cis-reporter transcription, actives raise or lower the signal
Sequence of Transcription factor Sp1 (Homo sapiens) (P08047 whole entry, looked up): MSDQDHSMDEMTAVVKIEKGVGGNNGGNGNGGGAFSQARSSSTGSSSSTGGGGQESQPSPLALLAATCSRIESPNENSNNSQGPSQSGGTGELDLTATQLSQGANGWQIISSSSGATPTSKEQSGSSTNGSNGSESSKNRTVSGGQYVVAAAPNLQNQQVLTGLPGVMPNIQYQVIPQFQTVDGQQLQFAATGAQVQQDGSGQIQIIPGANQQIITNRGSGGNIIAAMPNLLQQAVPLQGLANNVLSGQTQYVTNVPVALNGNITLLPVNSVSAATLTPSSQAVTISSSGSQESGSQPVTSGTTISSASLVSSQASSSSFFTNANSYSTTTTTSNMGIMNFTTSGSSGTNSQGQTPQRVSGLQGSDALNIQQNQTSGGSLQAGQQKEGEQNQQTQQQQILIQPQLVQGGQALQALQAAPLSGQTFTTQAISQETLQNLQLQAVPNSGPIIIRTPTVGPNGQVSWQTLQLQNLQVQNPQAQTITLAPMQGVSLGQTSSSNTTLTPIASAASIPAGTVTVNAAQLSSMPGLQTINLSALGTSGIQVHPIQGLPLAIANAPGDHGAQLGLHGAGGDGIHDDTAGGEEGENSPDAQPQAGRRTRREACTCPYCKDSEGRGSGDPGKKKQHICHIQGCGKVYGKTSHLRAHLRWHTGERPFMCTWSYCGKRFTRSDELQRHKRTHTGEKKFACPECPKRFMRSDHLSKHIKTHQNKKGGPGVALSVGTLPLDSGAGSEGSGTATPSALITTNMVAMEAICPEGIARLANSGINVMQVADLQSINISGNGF
Summary of the method: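 Measures mRNA induction of an Sp1-linked reporter in HepG2 cells 24 h post-dosing. Multiplexed reporters read by RT-PCR and capillary electrophoresis; DMSO serves as negative control and baseline.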

[14] = ATG_SREBP_CIS: Attagene CIS-FACTORIAL HepG2 Assay for human Sterol Regulatory Element Binding (SREBP) (AID 2282962); settings: HepG2 Attagene cis-factorial SREBP reporter, mRNA; actives raise or lower the signal
Summary of the method: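 HepG2 cells transiently transfected with multiplexed cis-element reporter units report endogenous transcription factor activity. After 24 h of chemical exposure, reporter mRNA was quantified by RT-PCR, 6-FAM labelling, HpaI digestion and capillary electrophoresis; bidirectional fits used DMSO as baseline.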

[15] = molecular target: Signal transducer and activator of transcription 3 (Homo sapiens) (UniProt P40763); assay: ATG_STAT3_CIS: Attagene CIS-FACTORIAL HepG2 Assay for human Signal Transducer and Activator of Transcription 3 (STAT3) (AID 2282963); settings: HepG2, Attagene cis-factorial STAT3 reporter transcription; actives raise or lower the signal
Sequence of Signal transducer and activator of transcription 3 (Homo sapiens) (P40763 whole entry, looked up): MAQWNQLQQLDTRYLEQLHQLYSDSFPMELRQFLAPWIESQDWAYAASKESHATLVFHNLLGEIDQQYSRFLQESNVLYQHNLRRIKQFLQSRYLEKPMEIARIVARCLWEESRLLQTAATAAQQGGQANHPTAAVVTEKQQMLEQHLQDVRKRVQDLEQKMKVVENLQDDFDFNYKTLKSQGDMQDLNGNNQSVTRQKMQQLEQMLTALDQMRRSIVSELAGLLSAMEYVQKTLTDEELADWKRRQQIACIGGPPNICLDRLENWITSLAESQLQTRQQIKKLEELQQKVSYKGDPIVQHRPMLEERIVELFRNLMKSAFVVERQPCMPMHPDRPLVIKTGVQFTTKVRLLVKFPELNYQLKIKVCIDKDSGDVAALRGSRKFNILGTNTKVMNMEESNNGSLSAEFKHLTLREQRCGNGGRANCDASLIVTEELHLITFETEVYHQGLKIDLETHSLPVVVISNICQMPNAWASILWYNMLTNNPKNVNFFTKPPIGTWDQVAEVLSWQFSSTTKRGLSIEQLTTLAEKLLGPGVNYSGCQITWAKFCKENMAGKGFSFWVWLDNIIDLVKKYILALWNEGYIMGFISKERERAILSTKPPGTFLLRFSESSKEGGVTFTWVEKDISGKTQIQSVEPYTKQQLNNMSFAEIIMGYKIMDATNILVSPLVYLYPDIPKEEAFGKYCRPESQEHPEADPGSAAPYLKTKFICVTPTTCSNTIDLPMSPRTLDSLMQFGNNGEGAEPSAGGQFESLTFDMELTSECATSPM
Summary of the method: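 Endogenous STAT3-responsive cis-element activity was read in transiently transfected HepG2 cells after 24 h treatment. Reporter transcripts were quantified via RT-PCR and capillary electrophoresis, with DMSO as negative control and bidirectional curve fitting.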

[16] = ATG_TA_CIS: Attagene CIS-FACTORIAL HepG2 Assay for human TA Basal Promoter (AID 2282964); settings: HepG2 Attagene CIS-factorial TA basal promoter reporter; actives raise or lower the signal
Summary of the method: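 Transient MRTU transfection of HepG2 preceded 24 h compound exposure. Reporter mRNA levels were then read by RT-PCR with capillary electrophoresis, and this background-control endpoint was fitted bidirectionally to DMSO.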

[17] = ATG_GRE_CIS: Attagene CIS-FACTORIAL HepG2 Assay for human Glucocorticoid Response Elements (GRE) (AID 2282947); settings: HepG2 GRE cis-reporter, Attagene multiplex mRNA; actives raise or lower the signal
Summary of the method: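 Transient MRTU transfection of human HepG2 liver cells; cis-regulated reporters report endogenous factors. 24 h dosing → RNA isolation → RT-PCR → 6-FAM primer extension → HpaI cut → CE fragment analysis. Bidirectional fit, DMSO negative control.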

[18] = molecular target: Heat shock factor protein 1 (Homo sapiens) (UniProt Q00613); assay: ATG_HSE_CIS: Attagene CIS-FACTORIAL HepG2 Assay for human Heat Shock Transcription Factor 1 (HSE) (AID 2282953); settings: HepG2 HSE cis-reporter, Attagene RNA transcription; actives raise or lower the signal
Sequence of Heat shock factor protein 1 (Homo sapiens) (Q00613 whole entry, looked up): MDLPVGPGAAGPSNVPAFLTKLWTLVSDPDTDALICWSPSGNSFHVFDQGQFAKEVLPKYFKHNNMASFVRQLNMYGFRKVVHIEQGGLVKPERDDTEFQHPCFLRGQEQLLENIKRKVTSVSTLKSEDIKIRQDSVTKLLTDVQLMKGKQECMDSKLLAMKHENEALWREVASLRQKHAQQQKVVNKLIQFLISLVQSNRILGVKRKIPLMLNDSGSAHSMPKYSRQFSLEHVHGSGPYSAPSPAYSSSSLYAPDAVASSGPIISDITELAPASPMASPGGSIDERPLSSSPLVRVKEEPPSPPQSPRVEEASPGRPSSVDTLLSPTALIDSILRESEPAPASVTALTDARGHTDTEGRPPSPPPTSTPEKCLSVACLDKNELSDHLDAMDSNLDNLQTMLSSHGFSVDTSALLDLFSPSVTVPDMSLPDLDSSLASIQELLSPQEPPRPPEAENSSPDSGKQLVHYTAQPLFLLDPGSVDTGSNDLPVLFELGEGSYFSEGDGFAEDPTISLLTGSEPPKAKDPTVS
Summary of the method: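 Using HepG2 with transfected cis-driven reporter constructs, compound effects on endogenous factor activity are scored as reporter mRNA change at 24 h. Detection: RT-PCR, HpaI digestion, capillary electrophoresis; bidirectional fitting to DMSO.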

[19] = ATG_PPRE_CIS: Attagene CIS-FACTORIAL HepG2 Assay for human Peroxisome Proliferator-activated Response Element (PPRE) (AID 2282958); settings: HepG2 PPRE cis-element reporter, Attagene transcription factor profiling; actives raise or lower the signal
Summary of the method: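 Transcript-level reporter induction in transfected HepG2 cells after 24 h chemical exposure, quantified by fluorescence from RT-PCR products separated by capillary electrophoresis.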

[20] = molecular target: Paired box protein Pax-6 (Homo sapiens) (UniProt P26367); assay: ATG_Pax6_CIS: Attagene CIS-FACTORIAL HepG2 Assay for human Paired Box 6 (PAX6) (AID 2282956); settings: HepG2 CIS-FACTORIAL PAX6 reporter transcription, RNA readout; actives raise or lower the signal
Sequence of Paired box protein Pax-6 (Homo sapiens) (P26367 whole entry, looked up): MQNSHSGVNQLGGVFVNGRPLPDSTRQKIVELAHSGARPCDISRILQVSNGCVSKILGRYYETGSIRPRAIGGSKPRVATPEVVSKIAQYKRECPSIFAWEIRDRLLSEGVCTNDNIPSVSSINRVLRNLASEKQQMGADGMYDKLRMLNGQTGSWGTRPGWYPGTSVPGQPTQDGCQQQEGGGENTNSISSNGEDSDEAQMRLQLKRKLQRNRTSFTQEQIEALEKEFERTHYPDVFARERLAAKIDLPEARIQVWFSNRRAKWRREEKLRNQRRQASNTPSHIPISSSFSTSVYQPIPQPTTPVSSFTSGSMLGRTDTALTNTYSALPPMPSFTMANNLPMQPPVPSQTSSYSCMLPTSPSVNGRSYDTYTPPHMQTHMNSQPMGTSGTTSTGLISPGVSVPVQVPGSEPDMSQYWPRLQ
Summary of the method: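 HepG2 cells transiently transfected with multiplexed cis-promoter reporter units (endogenous TF activity) were dosed for 24 h. Reporter mRNA was quantified by RT-PCR, 6-FAM labeling, HpaI digestion and capillary electrophoresis; bidirectional fitting versus DMSO baseline.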

Measured: AC50

CC(=O)c1ccccc1O
not listed: [17] | [18] | [19] | [20]
inactive: all other assays above

COC(=O)c1ccccc1C
active: [10] 40.6 µM
not listed: [7] | [9] | [20]
inactive: all other assays above

C1CCSC1
not listed: [7] | [9] | [11]
inactive: all other assays above

CC(CCC(=O)O)(c1ccc(O)cc1)c1ccc(O)cc1
active: [10] 27.5 µM
not listed: [6]
inactive: all other assays above
